{
  "source": "PubChem BioAssay (EPA / NIEHS)",
  "note": "Active and inactive are the calls of the source. How the source made its calls: active means hit-call score of the fitted dose curve at least 0.9, where 1 is the maximum; inactive means score below 0.9.",
  "data": [
    {"read-out": "Forkhead box O1 (FOXO1), FOXO1 (gene 2308)", "assay": "LTEA_HepaRG_FOXO1: Life Technologies and Expression Analysis (LTEA) Assay for Forkhead box O1 (FOXO1) using HepaRG (AID 2283456)", "conditions": "mRNA level, 48 h; actives raise or lower the signal", "method": "LTEA_HepaRG is a cell based, multiplexed-readout assay that uses HepaRG, a human liver cell line, with measurements taken at 48 hours after chemical dosing on a 96-well plate.LTEA_HepaRG_FOXO1 is one of 102 assay component(s) measured in the LTEA HepaRG cell culture assay. It is a marker of Cell proliferation, survival, death.Data from the assay component LTEA_HepaRG_FOXO1 was analyzed into 1 endpoint. This assay endpoint, LTEA_HepaRG_FOXO1, was analyzed with bidirectional fitting relative to DMSO as the negative control and baseline of activity. Using a type of inducible reporter, measures of mRNA induction for gain or loss-of-signal activity can be used to understand regulation of transcription factor activity. To generalize the intended target to other relatable targets, this assay endpoint is annotated to the dna binding intended target family, where the subfamily is forkhead box protein.\nA total of 1060 chemcials from the ToxCast library were tested in eight-point concentration-response experiments. Cell culture and cytotoxicity assays were conducted at Thermo Fisher Scientific's Custom Services facility (Madison, WI). A single lot of human HepaRG cells (Thermo Fisher Scientific, Frederick, MD) was used for the cell culture experiments. 96-well format collagen type I coated plates of human HepaRG cells were prepared using established methods. Briefly, cryopreserved HepaRG cells were thawed, plated at a density of approximately 100,000 cells/well in HepaRG Thaw, Plate, and General Purpose media (HPRG770, Thermo Fisher Scientific), and incubated for 48 hours. 0.5% DMSO was selected as vehicle control to balance the requisite need of DMSO in HepaRG cultures to maintain differentiation (for example, baseline metabolism, proportions of hepatocytes vs. cholangiocytes), while enabling further hepatic receptor pathway activation (for example, PXR and CAR) in response to chemical exposure. 48 hours after plating, the culture medium was replaced with HepaRG Serum-Free Incudtion Media. Cells were exposed to each test chemical in duplicate and maintained in CO2 incubators for another 48 hours. Chemical plates were thawed to room temperature and 200x concentrations of treatment groups were prepared. 8-point conentration-reponse curves were made with the highest exposure at 100 uM, followed by half-log dilutions, all in 0.5% DMSO. Each test plate contained variouse controls, induction positive controls (1mM phenobarbital), cytotoxicity positive controls ([…] aflatoxin B1), vehicle controls (0.5% DMSO), and total lysis controls (0.5% DMSO). Cell morphology images were taken using an Essen IncuCyte FLR automated microscope, with six 96-well plates imaged in about 24 minutes. Images were captured and exported and JPEG files. Spent culture media was transfered to black-well plates for the LDH assay, and remaining media was sorted at -80 C for later use. Cells were treated with RLT buffer and frozen until shipped for gene expression analysis. Total RNA was isolated from the cell suspension in 75 uL of Buffer RLT (Qiagen, Germantown, MD 20874) by Quintiles/Expression Analysis (Durham, NC) using a custom isolation procedure. Total RNA from each plate well was transferred to a preamplification plate. Fluidigm's 96.96 Dynamic ArrayTM (Fluidigm, Amsterdam, the Netherlands) technology was used for gene expression analyses by quantitative reverse transcription polymerase chain reaction (qRT-PCR, performed by Quintiles/Expression Analysis, Durham, NC)89. Standard TaqManTM Assays (Applied Biosystems/ThermoFisher Scientific, Foster City, CA) were used to assess the expression of 93 genes selected based on their selectivity and sensitivity to important hepatic receptors known to be modulated by environmental chemicals; importance in human hepatocyte functionality; and hepatotoxicity. […]", "values": [
      {"smiles": "CCN(C(=O)c1cc(C)cc(OC[C@H](C)Nc2ccncc2)c1)C(C)C", "outcome": "inactive"},
      {"smiles": "COC(=O)CC(=O)OC", "outcome": "inactive"},
      {"smiles": "O=c1[nH]c2ccc(S(=O)CCN3CCC(Cc4ccc(F)cc4)CC3)cc2o1", "note": "(stereo not given)", "outcome": "inactive"},
      {"smiles": "CC(C)(O)c1coc(S(=O)(=O)NC(=O)Nc2c3c(cc4c2CCC4)CCC3)c1", "outcome": "inactive"},
      {"smiles": "Cn1c(=O)c2c(ncn2C)n(C)c1=O", "outcome": "inactive"},
      {"smiles": "O=C(OC[C@H]1O[C@@H](OC(=O)c2cc(O)c(O)c(OC(=O)c3cc(O)c(O)c(O)c3)c2)[C@H](OC(=O)c2cc(O)c(O)c(OC(=O)c3cc(O)c(O)c(O)c3)c2)[C@@H](OC(=O)c2cc(O)c(O)c(OC(=O)c3cc(O)c(O)c(O)c3)c2)[C@@H]1OC(=O)c1cc(O)c(O)c(OC(=O)c2cc(O)c(O)c(O)c2)c1)c1cc(O)c(O)c(OC(=O)c2cc(O)c(O)c(O)c2)c1", "outcome": "inactive"},
      {"smiles": "CC(=O)OCCC(C)C", "outcome": "inactive"},
      {"smiles": "CCc1cc(SCc2sc(-c3ccc(C(F)(F)F)cc3)nc2CN2CCN(c3ccc(OC)cc3)CC2)ccc1OCC(=O)O", "AC50": "92.4 µM (active)"},
      {"smiles": "CCn1nc(Cc2ccccc2)cc1C1CCN(C[C@H]2C[C@H](N(C)[C@@H](C(=O)O)C(C)C)C[C@@H]2c2cccc(F)c2)CC1", "outcome": "inactive"},
      {"smiles": "Fc1ccccc1[C@@H](F)COC1CCC(Nc2ncnc3[nH]ncc23)CC1", "note": "(stereo not given in full)", "AC50": "82.1 µM (active)"},
      {"smiles": "Cc1c(-c2cccnc2)c2ccccc2n1CCCCC(=O)O", "outcome": "inactive"},
      {"smiles": "C=CCCCCCCCCC(=O)O", "outcome": "inactive"},
      {"smiles": "Nc1nc2ncc(CNc3ccc(C(=O)N[C@@H](CCC(=O)O)C(=O)O)cc3)nc2c(=O)[nH]1", "outcome": "inactive"},
      {"smiles": "Cc1ccc(C)c(O)c1", "outcome": "inactive"},
      {"smiles": "CCCCCCc1ccc(O)cc1O", "outcome": "inactive"},
      {"smiles": "CC(=O)OC[C@H]1O[C@@](COC(C)=O)(O[C@H]2O[C@H](COC(C)=O)[C@@H](OC(C)=O)[C@H](OC(C)=O)[C@H]2OC(C)=O)[C@@H](OC(C)=O)[C@@H]1OC(C)=O", "outcome": "inactive"},
      {"smiles": "Cc1[nH]cnc1C[C@H]1CCc2c(C)c3ccccc3n2C1=O", "AC50": "75.4 µM (active)"},
      {"smiles": "Oc1ccc2c(c1)-c1ccccc1C2", "outcome": "inactive"},
      {"smiles": "CNS(=O)(=O)c1cc(C(=O)N2CCC(CCN3C4CCC3CC(n3c(C)nc5ccccc53)C4)(c3cccc(F)c3)CC2)c(Cl)cc1F", "note": "(stereo not given)", "outcome": "inactive"},
      {"smiles": "CCCCC(CC)COC(=O)c1ccc(C(=O)OCC(CC)CCCC)cc1", "note": "(stereo not given)", "outcome": "inactive"},
      {"smiles": "CN(C)c1ccc(N=NS(=O)(=O)O)cc1", "outcome": "inactive"},
      {"smiles": "Clc1nc(Cl)c(Cl)c(Cl)c1Cl", "outcome": "inactive"},
      {"smiles": "O=C1CCCCCN1", "outcome": "inactive"},
      {"smiles": "CNCc1ccc(NC(=O)c2c[nH]c3c2C(=O)CCC3)cc1", "outcome": "inactive"},
      {"smiles": "CC(C)=CCCC(C)=CC=O", "outcome": "inactive"},
      {"smiles": "O=C1OC(=O)C2C3C=CC(C3)C12", "note": "(stereo not given)", "outcome": "inactive"},
      {"smiles": "COc1cccc(-c2ccc(/C=C\\CN3CCCCCC3)cc2Cl)c1", "AC50": "70.8 µM (active)"},
      {"smiles": "O=C(O)c1cc(N=Nc2ccc(S(=O)(=O)Nc3ccccn3)cc2)ccc1O", "outcome": "inactive"},
      {"smiles": "CC(C)=CCCC(C)CCO", "note": "(stereo not given)", "outcome": "inactive"},
      {"smiles": "Cc1ccc(N)cc1O", "outcome": "inactive"},
      {"smiles": "C1N2CN3CN1CN(C2)C3", "outcome": "inactive"},
      {"smiles": "CN(C)c1ccc(Cc2ccc(N(C)C)cc2)cc1", "outcome": "inactive"},
      {"smiles": "CC(C)c1cccc(C(C)C)c1N1C(=O)c2ccc(O)cc2C1=O", "AC50": "83.9 µM (active)"},
      {"smiles": "C=CC(=C)CCC=C(C)C", "outcome": "inactive"},
      {"smiles": "O=C(O)c1cccc(Oc2ccccc2)c1", "outcome": "inactive"},
      {"smiles": "CCOCCOCCOCCO", "outcome": "inactive"},
      {"smiles": "CCCN(C1CCN(C(=O)C2CCNCC2)CC1)[C@@H]1CCc2ccc(OC)cc2C1", "AC50": "50 µM (active)"},
      {"smiles": "COc1ccc(-n2nc(C(F)F)cc2-c2ccc(S(C)=O)cc2)cc1", "note": "(stereo not given)", "outcome": "inactive"},
      {"smiles": "CC(O)CN(CCN(CC(C)O)CC(C)O)CC(C)O", "note": "(stereo not given)", "outcome": "inactive"},
      {"smiles": "O=P(OC(CCl)CCl)(OC(CCl)CCl)OC(CCl)CCl", "outcome": "inactive"}
    ]}
  ]
}
